hNpr1 antagonist: Natriuretic polypeptide receptor (hNpr1) antagonism - Primary qHTS. Atrial natriuretic peptide receptor 1 (Homo sapiens), P16066. HEK293 hNpr1 GloSensor cGMP, ANP-stimulated luminescence. Potency, µM (doses to about 46.3 µM), most hits filed as inhibitors. actives 1.6% (n = 76,000). AID 1347048, 2019; calls by dose curve; further: nearly all actives have a fitted effect of over 60% in size
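Compound pre-incubated 30 min at room temperature on GloSensor-loaded HEK293 cells stably carrying hNpr1 and the pGS-40F cGMP biosensor. Stimulation uses hNppA at 0.1 nM final; luminescence is taken at baseline and 20 min post-agonist.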
3T3 cytotox: Cytotoxic Profiling in NIH 3T3 Cell Line of Diverse Libraries Using Quantitative High-Throughput Screening; NIH 3T3 viability, CellTiter-Glo ATP luminescence, 48-72 h; Potency, µM (titrated, usually from 96.7 µM), hits mostly inhibitors; actives 4.3% (n = 94,000); AID 1345082, 2018; further: nearly all actives have a fitted effect of over 55% in size
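Cytotoxicity was measured by CellTiter-Glo ATP luminescence after 48 or 72 h compound exposure at 37 °C. Mouse NIH 3T3 fibroblasts were seeded at 400 cells/well and dosed by 23 nL pin transfer.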
GPT2 inhibitor: Primary qHTS assay for inhibitors of Glutamate pyruvate transaminase 2 (GPT2). Alanine aminotransferase 2 (Homo sapiens), Q8TD30. Recombinant GPT2, coupled pyruvate oxidase/HRP Amplex Red fluorescence. Potency, µM (titrated, usually from 57.7 µM), usual class: inhibitors. actives 0.25% (n = 100,000); further: nearly all actives have a fitted effect of over 60% in size
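Fluorescence of coupled pyruvate oxidase/HRP/Amplex Red system (50uM Amplex, 30 min, dark) reports pyruvate formed by GPT2. Enzyme reaction: 10ng/uL GPT2, 2mM L-alanine, 250uM a-KG, 30 min room temperature, pH 7.5; 50uM AOA control.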
HEK cytotox: Cytotoxic Profiling in HEK 293 Cell Line of Diverse Libraries Using Quantitative High-Throughput Screening. HEK 293 viability, ATP luminescence (CellTiter-Glo), 48-72 h. Potency, µM (series often up to 115 µM), hits mostly inhibitors. actives 6.6% (n = 94,000). AID 1345083, 2018; further: nearly all actives have a fitted effect of over 60% in size
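Luminescence from cellular ATP, measured with CellTiter-Glo, indicates HEK 293 viability. Cells plated at 250 cells/well are treated with compound for 48 or 72 hr at 37 degree Celsius before reagent addition.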
FLuc inh: Firefly luciferase inhibition profiling of diverse chemical library using quantitative high-throughput screening. purified P. pyralis luciferase, luminescence, biochemical. Potency, µM (top dose mostly 115 µM), hits mostly inhibitors. actives 2.5% (n = 76,000). AID 1347043, 2019; further: nearly all actives have a fitted effect of over 65% in size
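FLuc 10nM, D-luciferin 10uM, ATP 10uM, Mg acetate 10mM, Tris acetate pH 7.5, Tween/BSA; cpd qHTS; enzyme added last; CCD luminescence.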
Numbers stand for hits; – = inactive; ? = inconclusive; · = no result given; [ ] = another dose, or the depositor's remark. In the library only some 10% were active in any assay of this set; here they are far more common. Unless noted, the call rests on the fitted dose curve; in most records, active means well fitted curve in the direction sought with a large enough effect; inconclusive means small, poorly fitted or top-dose-only effect, or another doubt; inactive means no such curve, though single readings can be large; an effect the other way counts as inactive or inconclusive.

SMILES | hNpr1 antagonist | 3T3 cytotox | GPT2 inhibitor | HEK cytotox | FLuc inh
COc1cc(F)ccc1-c1cc(-c2cn[nH]c2)c2cncn2c1 | – | 32µM | – | ? | –
CCOc1ccc(S(=O)(=O)n2c(C)nc3ccccc32)cc1 | · | · | – | · | ·
COc1ccccc1-c1cccc(CN2CCCC(C(=O)N3CCCCC3)C2)c1 (centres undefined) | · | ? | – | 79µM | ·
C[S+](=O)([O-])CCn1ncc2cc(OCC3CCN(CCC(F)(F)F)CC3)ccc21 | – | – | – | ? | ?
COCCn1c(=O)c(C(=O)NCc2ccc(Cl)cc2)nc2cccnc21 | · | – | – | ? | ·
CCNC(=O)N1CCC(Cc2ccc(C(=O)Nc3cccc(F)c3)cc2)CC1 | 11µM | ? | – | 40µM | 25µM
COc1ccc(F)cc1-c1cccc(C(=O)NCCNC(=O)C2CCCC2)c1 | · | ? | – | ? | ·
CCOC(=O)[C@H]1C[C@]2(CCCCN(CCOC(C)=O)C2=O)N(C(=O)OCC)[C@H]1c1ccco1 | · | – | · | ? | ·
COc1ccccc1-c1cccc(C(=O)N2CCC[C@H]2C(=O)NCc2ccc(C(F)(F)F)cc2)c1 | · | ? | – | 79µM | ·
Cn1ncc2c(C(=O)Nc3cccc(Cl)c3)cc(C(C)(C)C)nc21 | · | ? | – | 63µM | ·
c1ccc2c(c1)CCN2c1nccnc1OC1CCNC1 (centres undefined) | – | – | – | – | –
COc1ccc(C(=O)N2CCC[C@H](n3c(=O)n(C)c4cccnc43)C2)cn1 | · | – | ? | – | ·
CN1CCN(C(=O)C2CCCN(c3ccnc4ccnn34)C2)CC1 (centres undefined) | · | – | – | – | ·
Cc1cc(C)cc(-c2ccc(CN3CCCC3C(=O)NCc3cccnc3)cc2)c1 (centres undefined) | · | ? | – | 50µM | ·
O=C(NCC1CC1)C1CCN(c2nccc(Nc3ccccc3Cl)n2)CC1 | · | 32µM | – | 32µM | ·
Cc1c(-c2ccccc2)[nH]c2c(CNC(=O)CCc3nncn3C)cc(Cl)cc12 | – | ? | – | ? | 22µM
CCN1CCC2(Cc3ccccc3CN(C(=O)c3cccc(Cl)c3)C2)C1 (centres undefined) | · | – | ? | ? | ·
O=C1NCc2ccccc2CC12CCN(Cc1ccc(-c3ccccc3)cc1)C2 (centres undefined) | · | 35µM | – | 35µM | ·
Cc1cc(Cn2cc3c4c(cccc42)[C@H](CC(C)C)N[C@H](C(=O)NCc2ccco2)C3)no1 | – | 28.2µM | ? | 39.8µM | –
CC(NC(=O)c1cc(-c2ccccc2C(F)(F)F)nc2c1cnn2C)C(C)(C)C (centres undefined) | · | ? | · | 45µM | ·
COc1ccccc1-c1cccc(C(=O)N2CCN(C(=O)c3ccccc3C)CC2)c1 | · | 35µM | – | 32µM | ·
O=C1CO[C@H]2CCN(CCCc3ccccc3)CC[C@@H]2N1c1ccccc1 | – | 89.1µM | – | 100µM | –
Fc1ccccc1Nc1cnc2ccc(-n3ccnc3)nn12 | – | ? | – | ? | –
Cc1ccc(-n2c(C3CCN(C(=O)c4ccco4)CC3)n[nH]c2=O)cc1 | – | 22µM | – | – | –
COc1cccc(-c2ccc(C(=O)N3CCC(NC(=O)c4ccccc4F)CC3)cc2)c1 | · | ? | – | ? | ·
SMILES | hNpr1 antagonist | 3T3 cytotox | GPT2 inhibitor | HEK cytotox | FLuc inh
COc1ccc(CN[C@@H]2C=C[C@@H](c3c(C)nn(-c4ccccc4)c3C)C2)cc1 | – | 50µM | – | 28µM | ?
COCCCn1c(=O)c(C(=O)N2CCN(C(=O)c3ccc(Cl)nc3)CC2)nc2cccnc21 | · | – | – | – | ·
CC(C(=O)N(C)C)N1CCc2onc(C(c3ccccc3)c3ccccc3)c2C1 (centres undefined) | – | – | –[11.5 µM] | ? | –
COc1cccc(-c2cccc(C(=O)N3CCCC3C(=O)N3CCC(C#N)CC3)c2)c1 (centres undefined) | · | – | – | – | ·
CSc1ccc(C(=O)N2CC(=O)NCC(C)(C)C2)cc1 | · | ? | · | – | ·
O=C1CC2(CCN(C(=O)C3CCCN(C(=O)c4ccc(C(F)(F)F)cc4)C3)CC2)Oc2ccccc2N1 (centres undefined) | · | ? | – | ? | ·
COc1ccccc1-n1c(=O)c(C(=O)N2CCN(C(C)=O)CC2)nc2cccnc21 | · | – | – | – | ·

Assay outcomes as filed in PubChem.
